Records with an inconclusive call do not appear. Activity calls are given as the source filed them. Unless noted, the call rests on the fitted dose curve; in most records, active means well fitted curve in the direction sought with a large enough effect in the repeat runs; inconclusive means weak or mixed curves; inactive means no such curve, though single readings can be large; an effect the other way counts as inactive or inconclusive.
Key:
[1] = qHTS assay for small molecule agonists of the p53 signaling pathway (AID 651631; calls by dose curve; further: nearly all actives have a fitted effect of over 15% in size)
Procedure, shortened: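 Stably transfected HCT-116 cells (beta-lactamase behind p53 response elements) get compounds after a 5 h settling period; 16 h later at 37 °C, FRET substrate is loaded and fluorescence read after 2 h.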

[2] = qHTS assay for small molecules that induce genotoxicity in human embryonic kidney cells expressing luciferase-tagged ATAD5 (AID 651632); further: nearly all actives have a fitted effect of over 15% in size
Procedure, shortened: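 HEK293T cells carrying a luciferase reporter tagged to ATAD5 were exposed to compound or DMSO vehicle for 16 hr at 37C, 5% CO2. Amplite was added, and after 30 min at room temperature luciferase activity was read as a marker of ATAD5 induction.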

[3] = qHTS assay for small molecule agonists of the p53 signaling pathway - cell viability (AID 651633; calls by dose curve;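 further: p53RE-bla HCT reporter cells with a stable beta-lactamase p53 reporter; series mostly up to about 83 µM; nearly all actives have a fitted effect of over 30% in size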)
Procedure, shortened: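 Viability counter-read: CellTiter-Glo luminescence (30 min, room temperature) in the same p53RE-bla plates. These plates had been exposed to compounds for 16 h at 37 C.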

[4] = qHTS assay for small molecules that induce genotoxicity in human embryonic kidney cells expressing luciferase-tagged ATAD5 - cell viability (AID 651634; calls by dose curve; further: nearly all actives have a fitted effect of over 25% in size)
Procedure, shortened: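 HEK293T cells expressing luciferase-tagged ATAD5 were exposed to compound or DMSO for 15.5 hr at 37C, 5% CO2. Viability was then read as live-cell protease activity by CellTiter-Fluor fluorescence after 30 min at 37C.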

[5] = qHTS assay for small molecule disruptors of the mitochondrial membrane potential - cell viability (AID 720634; calls by dose curve;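 further: human HepG2 liver cancer cells; series mostly up to about 83 µM; nearly all actives have a fitted effect of over 20% in size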)
Procedure, shortened: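 HepG2 cells seeded overnight at 37 C, then exposed to compound or DMSO for 1 hr at 37 C, 5% CO2. m-MPI dye added, then CellTiter-Glo for 30 min at room temperature; viability read as ATP luminescence.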

[6] = qHTS assay to test for compound auto fluorescence at 590 nm (red) in HepG2 cells (AID 720674)
Procedure, shortened: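 We screened compounds on adherent HepG2 cells, incubating them for an hour at 37 C in 5% CO2 before reading emission at 590 nm under 540 nm excitation; values reflect equivalence to Rose Bengal sodium fluorescence.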

[7] = qHTS assay to test for compound auto fluorescence at 535 nm (green) in HepG2 cells (AID 720675)
[8] = qHTS assay to test for compound auto fluorescence at 460 nm (blue) in HEK293 cells (AID 720678)
Procedure, shortened: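 Blue read-out at excitation 405 nm and emission 460 nm follows overnight compound exposure of HEK293 cells at 37C in 5% CO2. Activity is given as auto fluorescence equivalency to triamterene.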

[9] = qHTS assay to test for compound auto fluorescence at 590 nm (red) in HEK293 cells (AID 720679)
Procedure, shortened: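 Red channel, Ex/Em 540/590nm; signal expressed as equivalency to Rose Bengal sodium. HEK293, 2,000 cells/well, 10% dialyzed FBS; 23 nL compound pinned after 4-5 hr attachment; overnight 37C/5% CO2 before reading.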

[10] = qHTS assay to test for compound auto fluorescence at 460 nm (blue) in HEK293 cell free culture (AID 720681)
Procedure, shortened: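 Blue fluorescence (Ex 405/Em 460 nm, triamterene-equivalent) was read immediately after pin transfer of compound or DMSO into medium (DMEM, 10% FBS) without cells.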

[11] = qHTS assay to test for compound auto fluorescence at 535 nm (green) in HEK293 cell free culture (AID 720682)
Procedure, shortened: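 Using fluorescein as calibrant, autofluorescence was quantified at 485/535 nm in cell-free DMEM containing 10% FBS after pintool addition of compound or vehicle.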

[12] = qHTS assay to test for compound auto fluorescence at 590 nm (red) in HEK293 cell free culture (AID 720683)
Procedure, shortened: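 Red-channel autofluorescence of compounds in culture medium (DMEM, 10% FBS), no cells, measured at 540/590 nm. Rose Bengal sodium is the reference fluorophore for equivalence.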

[13] = qHTS assay to test for compound auto fluorescence at 590 nm (red) in HepG2 cell free culture (AID 720684)
Procedure, shortened: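 Plate contents were MEM with 10% FBS plus test compound or DMSO, no cells. Fluorescence was recorded with 540 nm excitation and 590 nm emission.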

[14] = qHTS assay to test for compound auto fluorescence at 460 nm (blue) in HepG2 cell free culture (AID 720685)
Procedure, shortened: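 Compound (23 nL) or DMSO pinned into cell-free MEM with 10% FBS; blue fluorescence read at 405/460 nm excitation/emission, expressed as auto-fluorescence equivalency to triamterene.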

[15] = qHTS assay to test for compound auto fluorescence at 535 nm (green) in HepG2 cell free culture (AID 720686)
[16] = qHTS assay to test for compound auto fluorescence at 460 nm (blue) in HepG2 cells (AID 720687)
Procedure, shortened: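 Blue-channel autofluorescence (Ex/Em 405/460 nm, triamterene-equivalent) was measured after 1 hr compound exposure at 37 C, 5% CO2. Cells were HepG2, plated overnight at 37 C in MEM plus 10% FBS.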

[17] = target: Glucocorticoid receptor (Homo sapiens) (UniProt P04150); assay: qHTS assay to identify small molecule agonists of the glucocorticoid receptor (GR) signaling pathway (AID 720691; active means well fitted activation curve with a large enough effect in the signal ratio in the repeat runs, not every such curve was filed as active; the % refers to the signal ratio)
Glucocorticoid receptor (Homo sapiens), sequence (P04150 whole entry, looked up): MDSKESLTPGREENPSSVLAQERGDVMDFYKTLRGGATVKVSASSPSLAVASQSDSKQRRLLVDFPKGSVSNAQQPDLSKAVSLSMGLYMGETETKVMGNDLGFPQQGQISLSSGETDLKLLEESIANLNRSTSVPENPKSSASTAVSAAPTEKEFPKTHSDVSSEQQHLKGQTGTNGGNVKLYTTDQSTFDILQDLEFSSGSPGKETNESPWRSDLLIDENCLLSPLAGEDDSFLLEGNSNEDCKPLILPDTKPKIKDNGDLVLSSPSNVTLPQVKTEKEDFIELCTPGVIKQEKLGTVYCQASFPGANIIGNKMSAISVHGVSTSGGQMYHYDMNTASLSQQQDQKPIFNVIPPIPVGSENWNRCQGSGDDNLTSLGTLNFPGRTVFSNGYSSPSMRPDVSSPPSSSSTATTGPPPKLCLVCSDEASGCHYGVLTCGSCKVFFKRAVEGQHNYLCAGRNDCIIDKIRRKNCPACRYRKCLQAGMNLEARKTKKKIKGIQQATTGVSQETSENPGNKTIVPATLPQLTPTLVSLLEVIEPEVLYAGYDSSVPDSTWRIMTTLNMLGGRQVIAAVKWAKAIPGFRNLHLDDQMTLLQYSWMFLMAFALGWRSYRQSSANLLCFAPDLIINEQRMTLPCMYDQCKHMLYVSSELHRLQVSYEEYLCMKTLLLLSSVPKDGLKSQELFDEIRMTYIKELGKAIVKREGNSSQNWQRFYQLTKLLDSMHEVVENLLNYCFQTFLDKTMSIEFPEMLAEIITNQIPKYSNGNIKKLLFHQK
Procedure, shortened: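 GR-bla HeLa cells (beta-lactamase reporter under glucocorticoid response element) were plated 4 h at 37 C/5% CO2, given compounds in DMSO, and incubated 18 h at 37 C. LiveBLAzer B/G FRET substrate was added for 2 h at room temperature, then fluorescence intensity read.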

[18] = qHTS assay to test for compound auto fluorescence at 535 nm (green) in HEK293 cells (AID 720680)
[19] = target: Glucocorticoid receptor (Homo sapiens) (UniProt P04150); assay: qHTS assay to identify small molecule antagonists of the glucocorticoid receptor (GR) signaling pathway (AID 720692; active means well fitted inhibition curve with a large enough effect in the signal ratio in the repeat runs, not every such curve was filed as active; the % refers to the signal ratio)
Procedure, shortened: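 GR-bla HeLa cells (beta-lactamase reporter under glucocorticoid response element) were pre-plated 4 h at 37 C, treated with compounds plus 5 nM dexamethasone (final) for 18 h, then read by LiveBLAzer B/G FRET fluorescence after 2 h.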

[20] = qHTS assay for small molecule disruptors of the mitochondrial membrane potential (AID 720635)
Procedure, shortened: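 Mitochondrial membrane potential tracked with Mito-MPS dye, red aggregates (ex 540/em 590 nm) against green monomers (ex 490/em 535 nm). Compound treatment 1 hr at 37C, dye 30 min in HepG2.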

Measured: Potency

COC(=O)/C=C\C(=O)OC
not listed: [18] | [19] | [20]
inactive: all other assays above

NC(N)=S
not listed: [20]
inactive: all other assays above

O=C1OC(=O)c2c(Cl)c(Cl)c(Cl)c(Cl)c21
not listed: [17] | [19] | [20]
inactive: all other assays above

COC(=O)OC
not listed: [20]
inactive: all other assays above

CN1CCCC1=O
not listed: [17] | [18] | [19] | [20]
inactive: all other assays above

C[n+]1ccn(CCO)c1
not listed: [1] | [18]
inactive: all other assays above

CC(=O)OC[C@H]1O[C@@](COC(C)=O)(O[C@H]2O[C@H](COC(C)=O)[C@@H](OC(C)=O)[C@H](OC(C)=O)[C@H]2OC(C)=O)[C@@H](OC(C)=O)[C@@H]1OC(C)=O
not listed: [16] | [18] | [20]
inactive: all other assays above

NCCNCCNCCN
not listed: [2]
inactive: all other assays above

O=C1CCCCCCCCCCC1
not listed: [1] | [11] | [18] | [20]
inactive: all other assays above

N#CCC(=O)O
not listed: [5] | [11] | [20]
inactive: all other assays above

OCCOCCOCCOCCOCCO
not listed: [2] | [11] | [17] | [19] | [20]
inactive: all other assays above

CN=C(NC#N)NCCSCc1nc[nH]c1C
not listed: [1] | [3] | [11] | [17] | [18] | [19] | [20]
inactive: all other assays above

C=CC(=O)NCOCCCC
not listed: [1] | [16]
inactive: all other assays above

CC(C)(CO)CO
not listed: [18] | [20]
inactive: all other assays above

Clc1cccc(Cl)c1NC1=NCCN1
not listed: [2]
inactive: all other assays above

OC1CCCCC1
not listed: [5] | [11] | [16] | [20]
inactive: all other assays above

O=C1O[C@H]([C@H](O)CO)C(O)=C1O
not listed: [3]
inactive: all other assays above

— PubChem BioAssay (Tox21)
